PubChem BioAssay (Tox21)
Several values for one entry are separate records, joined by “and”; a condition that tells them apart may be missing. Equal entries are not always repeated. Inconclusive results are not listed. Entries that show only a call come without a potency. More than one record can exist for a structure, and the calls need not agree. Activity calls are given as the source filed them. Calls come from the whole dose curve; as a rule, active = well fitted curve in the direction sought with a large enough effect in the repeat runs; inconclusive = weak or mixed curves; inactive = no such curve, though single readings can be large; an effect the other way counts as inactive or inconclusive.
Note: nearly all actives have a fitted effect of over 50% in size.
Potency is the fitted concentration of half-maximal effect.

Experiment: qHTS RealTime-Glo MT Cell Viability Assay in HepG2 cells - 24 hour (AID 1224867)
Conditions: RealTime-Glo luminescence; series mostly up to 76.8 µM
Procedure, shortened: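 Cell number in HepG2 cultures estimated from NanoLuc luminescence generated by metabolic reduction of a prosubstrate by living cells. The homogeneous, nonlytic format allowed repeated reads at 0, 8, 16, 24, 32 and 40 h of compound exposure.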
With `CC(C)Oc1ccc2c(=O)c(-c3ccccc3)coc2c1` the Potency was “inactive”.
In the case of `Cc1ccc(C)c(O)c1C`, the Potency is reported as “inactive”.
With `Cc1[nH]c(=O)c(C#N)cc1-c1ccncc1` the Potency was “inactive”.
With `CCCCC/C=C/C=C/C=O` the Potency was “inactive”.
In the case of `c1ccncc1`, the Potency is reported as “inactive”.
For `Cc1cccc(C(=O)O)c1`, the Potency was “inactive”.
In the case of `CCCCC(CC)COCC1CO1` (stereo unspecified), the Potency is reported as “inactive”.
In the case of `O=C(COc1ccc(Cl)cc1)N1CCN(Cc2ccc3c(c2)OCO3)CC1`, the Potency is reported as “inactive”.
In the case of `O=[N+]([O-])c1ccc2c(c1)Cc1ccccc1-2`, the Potency is reported as “inactive”.
With `CC(C)OB(OC(C)C)OC(C)C` the Potency was “inactive”.
In the case of `CC(CCC(=O)O)(c1ccc(O)cc1)c1ccc(O)cc1`, the Potency is reported as “inactive”.
With `CCCCc1oc2ccccc2c1C(=O)c1cc(I)c(OCCN(CC)CC)c(I)c1` the Potency was 39.2 µM (active) and 23.9 µM (active).
With `CC(=O)C1(C)CC2=C(CCCC2(C)C)CC1C` (stereo unspecified) the Potency was “inactive”.
In the case of `CCOC(=O)C(C#N)=C(c1ccccc1)c1ccccc1`, the Potency is reported as “inactive”.
With `CC(C)(C)NC(=O)[C@H]1CC[C@H]2[C@@H]3CC[C@H]4NC(=O)C=C[C@]4(C)[C@H]3CC[C@]12C` the Potency was “inactive”.
With `C[C@]12CC[C@H]3[C@@H](CCC4=CC(=O)CC[C@@]43C)[C@@H]1CC[C@@H]2C(=O)CO` the Potency was “inactive”.
With `C=C(C)C(=O)OCCOC(=O)C(=C)C` the Potency was “inactive”.

Experiment: qHTS RealTime-Glo MT Cell Viability Assay in HEK293 cells - 32 hour (AID 1224868)
Conditions: RealTime-Glo luminescence; series mostly up to 76.8 µM
Procedure, shortened: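 Homogeneous bioluminescent viability format in HEK293 cells (600 cells/well). Following 5 h at 37 C/5% CO2, 23 nL compound was pintooled; the signal was measured repeatedly during 40 h incubation.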
With `Cc1cccc([N+](=O)[O-])c1C` the Potency was “inactive”.
In the case of `CCC(C)c1ccccc1O` (stereo unspecified), the Potency is reported as “inactive”.
For `O=C(c1ccccc1)c1ccccc1O`, the Potency was “inactive”.
With `Brc1cc(Oc2cc(Br)c(Br)c(Br)c2Br)c(Br)c(Br)c1Br` the Potency was “inactive”.
In the case of `CC1=CC2C3CC(C=C3C)C2C1` (stereo unspecified), the Potency is reported as “inactive”.
With `OC(CCl)CCl` the Potency was “inactive”.
For `CCC(C)CO` (stereo unspecified), the Potency was “inactive and 24.5 µM (active)”.
In the case of `O=C(/C=C/c1ccccc1)OCc1ccccc1`, the Potency is reported as “inactive”.
With `Cc1cccc(N(C)C(=S)Oc2ccc3ccccc3c2)c1` the Potency was “inactive”.
For `Clc1nc(Cl)c(Cl)c(Cl)c1Cl`, the Potency was “inactive”.
For `Cn1cnc([N+](=O)[O-])c1Sc1ncnc2nc[nH]c12`, the Potency was 19.4 µM (active).
With `O=C(Nc1ccc(Cl)cc1)Nc1ccc(Cl)c(Cl)c1` the Potency was 4.34 µM (active) and 4.36 µM (active) and 3.38 µM (active).
For `O=CCc1ccccc1`, the Potency was “inactive”.
For `Cc1ccc(C)c(O)c1C`, the Potency was “inactive”.
In the case of `Cc1[nH]c(=O)c(C#N)cc1-c1ccncc1`, the Potency is reported as “inactive”.
In the case of `CCCCC/C=C/C=C/C=O`, the Potency is reported as “inactive”.
For `c1ccncc1`, the Potency was “inactive”.
In the case of `Cc1cccc(C(=O)O)c1`, the Potency is reported as “inactive”.
In the case of `O=C(COc1ccc(Cl)cc1)N1CCN(Cc2ccc3c(c2)OCO3)CC1`, the Potency is reported as 43.6 µM (active).
In the case of `O=[N+]([O-])c1ccc2c(c1)Cc1ccccc1-2`, the Potency is reported as “inactive”.
For `CCCCc1oc2ccccc2c1C(=O)c1cc(I)c(OCCN(CC)CC)c(I)c1`, the Potency was 34.9 µM (active) and 23.9 µM (active).
With `CCOC(=O)C(C#N)=C(c1ccccc1)c1ccccc1` the Potency was “inactive”.
For `CC(C)(C)NC(=O)[C@H]1CC[C@H]2[C@@H]3CC[C@H]4NC(=O)C=C[C@]4(C)[C@H]3CC[C@]12C`, the Potency was “inactive”.
In the case of `C[C@]12CC[C@H]3[C@@H](CCC4=CC(=O)CC[C@@]43C)[C@@H]1CC[C@@H]2C(=O)CO`, the Potency is reported as 24.5 µM (active).
In the case of `C=C(C)C(=O)OCCOC(=O)C(=C)C`, the Potency is reported as “inactive”.

Experiment: A CellTox Green Cytotoxicity Assay to monitor cytotoxicity in HEK293 cells - 0 hour (AID 1224869)
Conditions: CellTox Green fluorescence; series mostly up to 76.8 µM
Procedure, shortened: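 Read-out: fluorescence of a cell-impermeant cyanine dye staining DNA of dead cells, proportional to cytotoxicity. HEK293, 600 cells/well with reagent, compound (23 nL DMSO) added after 5 h; reads at 0, 8, 16, 24, 32, 40 h.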
With `COC(C)COC(C)COC(C)CO` (stereo unspecified) the Potency was “inactive”.
With `C[C@]12CCC(=O)C=C1CC[C@@H]1[C@@H]2C(=O)C[C@@]2(C)[C@H]1CC[C@]2(O)C(=O)CO` the Potency was “inactive”.
For `Cc1cccc([N+](=O)[O-])c1C`, the Potency was “inactive”.
For `CCC(C)c1ccccc1O` (stereo unspecified), the Potency was “inactive”.
In the case of `O=C(c1ccccc1)c1ccccc1O`, the Potency is reported as “inactive”.
With `Brc1cc(Oc2cc(Br)c(Br)c(Br)c2Br)c(Br)c(Br)c1Br` the Potency was “inactive”.
With `CC1=CC2C3CC(C=C3C)C2C1` (stereo unspecified) the Potency was “inactive and 38.9 µM (active)”.
For `Nc1ncn([C@@H]2O[C@H](CO)[C@@H](O)[C@H]2O)c(=O)n1`, the Potency was “inactive”.
With `OC(CCl)CCl` the Potency was “inactive”.
With `CCC(C)CO` (stereo unspecified) the Potency was “inactive”.
In the case of `Cc1ccc2c(n1)Oc1ccc(C(C)C(=O)OCC(=O)N(C)C)cc1C2` (stereo unspecified), the Potency is reported as “inactive”.
In the case of `O=C(/C=C/c1ccccc1)OCc1ccccc1`, the Potency is reported as “inactive”.
With `C#C[C@]1(O)CC[C@H]2[C@@H]3CCc4cc(OC)ccc4[C@H]3CC[C@@]21C` the Potency was “inactive”.
In the case of `Cc1cccc(N(C)C(=S)Oc2ccc3ccccc3c2)c1`, the Potency is reported as “inactive”.
For `CC(C(=O)O)c1cccc(C(=O)c2ccccc2)c1` (stereo unspecified), the Potency was “inactive”.
For `Cc1c(OCC(F)(F)F)ccnc1CS(=O)c1nc2ccccc2[nH]1` (stereo unspecified), the Potency was “inactive”.
In the case of `Clc1nc(Cl)c(Cl)c(Cl)c1Cl`, the Potency is reported as “inactive”.
With `Cn1cnc([N+](=O)[O-])c1Sc1ncnc2nc[nH]c12` the Potency was “inactive”.
For `O=C(Nc1ccc(Cl)cc1)Nc1ccc(Cl)c(Cl)c1`, the Potency was “inactive”.
For `O=CCc1ccccc1`, the Potency was “inactive”.
With `OC1CCCCCCCCCCC1` the Potency was “inactive and 43.6 µM (active)”.
For `OC[C@H]1O[C@@H]2O[C@H]3[C@H](O)[C@@H](O)[C@@H](O[C@H]4[C@H](O)[C@@H](O)[C@@H](O[C@H]5[C@H](O)[C@@H](O)[C@@H](O[C@H]6[C@H](O)[C@@H](O)[C@@H](O[C@H]7[C@H](O)[C@@H](O)[C@@H](O[C@H]8[C@H](O)[C@@H](O)[C@@H](O[C@H]1[C@H](O)[C@H]2O)O[C@@H]8CO)O[C@@H]7CO)O[C@@H]6CO)O[C@@H]5CO)O[C@@H]4CO)O[C@@H]3CO`, the Potency was “inactive”.
With `CC(C)Oc1ccc2c(=O)c(-c3ccccc3)coc2c1` the Potency was “inactive”.
With `Cc1ccc(C)c(O)c1C` the Potency was “inactive”.
In the case of `Cc1[nH]c(=O)c(C#N)cc1-c1ccncc1`, the Potency is reported as “inactive”.
With `CCCCC/C=C/C=C/C=O` the Potency was “inactive”.
With `c1ccncc1` the Potency was “inactive”.
In the case of `Cc1cccc(C(=O)O)c1`, the Potency is reported as “inactive”.
For `CCCCC(CC)COCC1CO1` (stereo unspecified), the Potency was “inactive”.
With `O=C(COc1ccc(Cl)cc1)N1CCN(Cc2ccc3c(c2)OCO3)CC1` the Potency was “inactive”.
For `O=[N+]([O-])c1ccc2c(c1)Cc1ccccc1-2`, the Potency was “inactive”.
In the case of `CC(C)OB(OC(C)C)OC(C)C`, the Potency is reported as “inactive”.
In the case of `CC(CCC(=O)O)(c1ccc(O)cc1)c1ccc(O)cc1`, the Potency is reported as “inactive”.
With `CCCCc1oc2ccccc2c1C(=O)c1cc(I)c(OCCN(CC)CC)c(I)c1` the Potency was “inactive”.
With `CC(=O)C1(C)CC2=C(CCCC2(C)C)CC1C` (stereo unspecified) the Potency was “inactive”.
With `CCOC(=O)C(C#N)=C(c1ccccc1)c1ccccc1` the Potency was “inactive”.
For `CC(C)(C)NC(=O)[C@H]1CC[C@H]2[C@@H]3CC[C@H]4NC(=O)C=C[C@]4(C)[C@H]3CC[C@]12C`, the Potency was “inactive”.
In the case of `C[C@]12CC[C@H]3[C@@H](CCC4=CC(=O)CC[C@@]43C)[C@@H]1CC[C@@H]2C(=O)CO`, the Potency is reported as “inactive”.
For `C=C(C)C(=O)OCCOC(=O)C(=C)C`, the Potency was “inactive”.
